About 9,100 (2.5%) of roughly 360,000 compounds were called active. Roughly 4% stayed inconclusive and do not appear here. No stated cut-off is given here; in the data, active means max response below about -50%; inconclusive means no clear call, values can overlap the other calls; inactive means above that. Many of the other results were omitted from the sample, so actives are more common in it than they were.
The compounds below were run against D(3) dopamine receptor (Homo sapiens) (UniProt P35462) (assay: qHTS of D3 Dopamine Receptor Antagonist: qHTS). Conditions: D3R cells, DiscoveRx beta-arrestin luminescence, antagonist mode; hits give low values.
Chain of D(3) dopamine receptor (Homo sapiens) (P35462 whole entry, looked up): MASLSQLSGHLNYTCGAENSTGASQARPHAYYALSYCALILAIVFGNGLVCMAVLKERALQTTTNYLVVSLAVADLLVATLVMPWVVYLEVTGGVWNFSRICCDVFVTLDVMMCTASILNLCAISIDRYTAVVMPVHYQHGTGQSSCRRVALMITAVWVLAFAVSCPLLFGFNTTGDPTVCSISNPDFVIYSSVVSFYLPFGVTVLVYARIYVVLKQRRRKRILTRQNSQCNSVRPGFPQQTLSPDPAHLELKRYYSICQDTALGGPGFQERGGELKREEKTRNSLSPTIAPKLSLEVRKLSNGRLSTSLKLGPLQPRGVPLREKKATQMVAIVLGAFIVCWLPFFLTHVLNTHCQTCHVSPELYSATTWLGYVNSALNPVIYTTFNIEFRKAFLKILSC
Description: D3 DARs represent a very important target for the treatment of several neuropsychiatric disorders. Indeed, one of the most promising therapeutic applications for the D3 DAR is in the area of addiction and related disorders. […] These findings have been observed with a number of addictive substances including cocaine, amphetamine, nicotine, and alcohol. […] Antagonism of the D3 DAR may also be therapeutic in the treatment of schizophrenia or psychosis. […] Since the D3 DAR is expressed in areas of the CNS associated with the control of mood and emotion, it has been hypothesized that selective antagonism of the D3 DAR may be effective in treating psychosis without inducing the motor side effects typically seen with D2 DAR antagonists.
This part of the project aims to discover novel antagonist.
NIH Chemical Genomics Center [NCGC]
NIH Molecular Libraries Probe Centers Network [MLPCN]
Assay Submitter (PI): David Sibley, NINDS
Freshly passaged cells are plated in 1536 well white, solid bottom plates at a density of 1500 cells/well in 3microl of complete media. After an overnight incubation at 37 degrees C in 5% CO2, cells are loaded with 23nl of test compound from the compound library (as well as dopamine controls) using a 1536 pintool and incubated at 37 degrees C for 90 minutes. Two microliters of DiscoveRx reagent is then added to all cells, and they are incubated for an additional 30 - 60 minutes at room temperature. Following incubation, luminescence is measured on a ViewLux CCD-based luminometer reader using a 20 sec exposure time.
With `Fc1ccc(N2CCN(Cc3ccc4c(c3)OCO4)CC2)cc1` the max response, negative = inhibition was -111% (active). In the case of `CC(C)Oc1cccc(C(=O)C2CCCN(C3CCOCC3)C2)c1` (stereo not drawn), the max response, negative = inhibition is reported as -5.82% (inactive). With `Cc1cccc(NC(=O)N2CC3CC(C2)c2cccc(=O)n2C3)c1` (stereo not drawn) the max response, negative = inhibition was 8.44% (inactive). In the case of `C=CCN1C(=O)NC(=O)/C(=C/c2ccc(OCC(=O)Nc3ccc(C)cc3)cc2)C1=O`, the max response, negative = inhibition is reported as -2.43% (inactive). `COc1ccc(N=Cc2c(O)n(C)c(=O)[nH]c2=O)cc1` was tested, and the max response, negative = inhibition was -8.25% (inactive). For `CCOC(=O)[C@]12Cc3cc(OC)ccc3[C@H]1N(C(C)C)C(=O)c1ccccc12`, the max response, negative = inhibition was 0.502% (inactive). In the case of `Nc1ccc(C(=O)N/N=C2/CN3CCC2CC3)cc1`, the max response, negative = inhibition is reported as -6.03% (inactive). For `COc1cccc(CN2CCCC(C(=O)c3ccccc3SC)C2)c1O` (stereo not drawn), the max response, negative = inhibition was -25.9% (inactive). With `COc1c(O)ccc2c1-c1c3c(cc4c1C(C2)N(C)CC4)OCO3` (stereo not drawn) the max response, negative = inhibition was -20.5% (inactive). In the case of `CC(C)n1c(=O)c(C=Nc2ccc(Br)cc2)c(O)n(Cc2ccco2)c1=O`, the max response, negative = inhibition is reported as -0.258% (inactive). With `Clc1cccc(Cl)c1Cl` the max response, negative = inhibition was -21.5% (inactive). `COC(=O)C1=C(c2ccc(OCc3ccccc3)cc2)C[C@@H]2CC[C@H]1N2C(=O)NCc1ccc(Cl)cc1` was tested, and the max response, negative = inhibition was -2.39% (inactive). `CCC(=O)OC(Cc1ccccc1)(c1ccccc1)C(C)CN(C)C` (stereo not drawn) was tested, and the max response, negative = inhibition was -66% (active). With `Cc1ccc(CN2CCCC(C(=O)c3ccc4c(c3)OCO4)C2)cc1C` (stereo not drawn) the max response, negative = inhibition was -74.3% (active). In the case of `Cc1cc2ccccn2c1C(C[N+](=O)[O-])c1c(F)cccc1Cl` (stereo not drawn), the max response, negative = inhibition is reported as -52.4% (active). For `COc1ccc(C2C=C(C)Oc3c2c(=O)oc2ccccc32)cc1OC` (stereo not drawn), the max response, negative = inhibition was 1.55% (inactive). `O=C1NC(=O)C(Cc2ccccc2)C(=O)N1` was tested, and the max response, negative = inhibition was 4.35% (inactive). `CN1CCN(Cc2ccccc2C(F)(F)F)CC1` was tested, and the max response, negative = inhibition was -22.2% (inactive). With `CC(C)c1ccc(O)c(CN2CCN(c3ccccc3)CC2)c1` the max response, negative = inhibition was -71% (active). `CSc1ccc(C(=O)C2CCCN(Cc3ccn[nH]3)C2)cc1` (stereo not drawn) was tested, and the max response, negative = inhibition was 2.56% (inactive). With `O=C(O)C1CSC(c2cccnc2)N1` (stereo not drawn) the max response, negative = inhibition was -75.1% (active). In the case of `COC(=O)C[C@H]1CC[C@H]2NC[C@@H](O)COC[C@@H]2O1`, the max response, negative = inhibition is reported as 0.0579% (inactive). With `c1cncc(CNC2=NCCC2)c1` the max response, negative = inhibition was -0.0969% (inactive). In the case of `Cn1cc(C(=O)OCC(=O)N2CCCC2)c2ccccc21`, the max response, negative = inhibition is reported as 0% (inactive). With `CCOC(=O)CC(SP1(=S)OCC2(CCCCO2)C(C2CCCCO2)O1)C(=O)OCC` (stereo not drawn) the max response, negative = inhibition was 0.24% (inactive). With `Cc1ccsc1C(=O)C1CCCN(Cc2ccc(O)cc2)C1` (stereo not drawn) the max response, negative = inhibition was -22.3% (inactive). In the case of `CC(=O)N1CN2CN(C(C)=O)CC(C(=O)c3ccc(Br)cc3)(C2)C1`, the max response, negative = inhibition is reported as 2.09% (inactive). In the case of `COc1ccccc1CN1CCN(C(=O)Cc2ccccc2)CC1`, the max response, negative = inhibition is reported as -24% (inactive).

Source: PubChem BioAssay AID652054 (National Center for Advancing Translational Sciences (NCATS), 2013)
On the % scale 0 is the no-effect control and ±100 the full control effect.
